Sampled rows, rich in hits. Any-hit rate of the full collection: about 2.6%.
LGR2 inh: Drosophila LGR2 receptor signaling inhibition; HEK293 LGR2, CRE-luciferase, bursicon-stimulated, 4 h; inhibition, % at 9.99 µM; hit rate 0.35% among 380,000; AID 720647;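 active = drop in luminescence signal, shown as inhibition above about 50% in the replicate tests, limit read from the data, passing the limit was not always enough; inconclusive = probably only some replicates passing the limit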;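 also: agonist challenge used bursicon conditioned medium at about half maximal strength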
EBV LMP1 NFkB: inhibitors of Epstein-Barr LMP1-induced NF-kappaB reporter | hit rate 0.69% among 350,000 | inhibition, % at 12.5 µM | LMP1-induced NF-kappaB luciferase reporter cells, luminescence; in the data active = inhibition above about 41%; inconclusive = no clear call, values can overlap the other calls
TROY signal inh: inhibitors of TROY-dependent NF-kB signaling; Q293 LMP1-TROYcd NF-kB luciferase reporter, 4 h; inhibition, % at 10 µM; hit rate 0.98% among 360,000;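 active = compounds whose plate-normalised and pattern-corrected inhibition of the luciferase reporter signal at the single screening dose is 50% or more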
aDG glyco act: increases alpha dystroglycan glycosylation. Pro5-aDG cells, alpha-DG glycosylation AlphaScreen (IIH6); 0% Pro5, 100% B10-LARGE cell signal. activation, % at 10 µM. hit rate 0.22% among 360,000. AID 624168;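 active = activation of at least 8% versus controls, or a plate z-score of at least 8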;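 also: Pro5 are CHO cells carrying HIG-tagged alpha-DG that lacks glycosylation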
TWEAK-Fn14 inh: TWEAK-Fn14 signaling inhibition | hit rate 2% among 360,000 | AID 1159606 | TWEAK-stimulated Fn14 reporter cells, luciferase luminescence, 8 h | inhibition, % at 10 µM; in the data active = inhibition above about 50%
HSP90 inh: blocks HSP90-mediated luciferase refolding in reticulocyte lysate; Rabbit reticulocyte lysate, luciferase refolding luminescence, 3 h; inhibition, % at 5.6 µM; hit rate 0.91% among 290,000;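 active = inhibition above the screen-wide mean plus 3 SD, computed separately per campaign, cut at about 16% in these data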;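 also: inhibitors lower the luminescence because luciferase stays unfolded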
A number is an active result; - = inactive; ? = inconclusive; . = no result shown; ! = not active in a repeat.

SMILES | LGR2 inh | EBV LMP1 NFkB | TROY signal inh | aDG glyco act | TWEAK-Fn14 inh | HSP90 inh
CC(C)NC(=O)Nc1cccc2c1O[C@@H](CN(C)S(=O)(=O)c1cccs1)[C@@H](C)CN([C@H](C)CO)C2=O | - | . | . | . | . | .
CCCC(C(=O)NCCC(C)C)N(Cc1ccc(F)cc1)C(=O)c1snc(C(N)=O)c1N (stereo not drawn) | - | - | - | - | - | -
O=C(CCC(=O)NNC(=O)Nc1cccc(Cl)c1)NCc1ccccc1 | - | 42.3 | - | - | - | -
COC(=O)C[C@H]1CC[C@@H]2[C@H](COc3ccc(NS(=O)(=O)c4ccccc4F)cc3C(=O)N2C)O1 | - | . | . | . | . | .
Oc1ccc(C[C@@H](CN2CCC[C@@H]2CN2C(=S)NC[C@@H]2Cc2ccccc2)N2C[C@H](Cc3ccccc3)N(CCc3ccccc3)C2=S)cc1 | - | . | - | - | - | .
COc1ccccc1CNC(=O)C[C@H]1CC[C@H]2[C@@H](COC[C@H](O)CN2C(=O)Nc2ccc(C(F)(F)F)cc2)O1 | - | . | . | . | . | .
COc1ccc(CC(=O)Nc2nc(-c3ccccc3)c(C(C)=O)s2)cc1OC | - | - | - | - | 57 | -
Cc1ccc(NC(=O)CNc2cccc(S(=O)(=O)N3CCOCC3)c2)cc1F | - | - | - | - | - | .
CS(=O)(=O)Nc1ccc2c(c1)[C@@H]1C[C@H](CC(=O)NCc3cccc(F)c3)O[C@@H](CO)[C@@H]1O2 | - | . | . | . | . | .
Cc1ccc(S(=O)(=O)N[C@@H]2CC[C@H](CCNS(=O)(=O)Cc3ccccc3)O[C@H]2CO)cc1 | - | . | . | . | . | .
CO[C@@H]1CN(C)C(=O)c2cc(NC(=O)C3CC3)ccc2OC[C@@H](C)N(Cc2ccc(F)cc2)C[C@H]1C | - | . | . | . | . | .
CCCNC(=O)N1CC2(C1)[C@H](c1ccccc1)[C@@H](CO)N2C(=O)c1ccncc1 | - | . | . | . | . | .
Nc1nnnn1/N=C/C(Br)=C/c1ccccc1 | . | - | - | - | 75 | -
CN1C(=O)c2cc(NC(=O)c3cccc(Cl)c3)ccc2OC[C@H]2O[C@@H](CC(=O)NC3CCCCC3)CC[C@H]21 | - | . | . | . | . | .
O=C(Nc1ccc2c(c1)OCCO2)c1ccc(Br)cc1 | - | - | - | - | - | -
COc1ccc(-c2nc3ccccn3c2CN2CCN(c3ccccc3F)CC2)cc1 | - | - | - | - | - | -
COCC(=O)N1[C@H](CO)[C@@H](c2ccc(-c3ccccc3)cc2)C12CN(C(C)=O)C2 | - | . | . | . | . | .
CCOC(=O)c1c(C)[nH]c(C2=NNC(=Nc3ccccc3)SC2)c1C | - | - | - | - | - | -
Oc1c(CN2CCCCC2)cc(Br)c2cccnc12 | . | 72 | - | - | - | -
O=C(Nc1ccc(F)cc1)N1[C@H](CO)[C@@H]2c3ccccc3NC[C@@H]21 | - | . | . | . | . | .
CC(=O)c1ccc(-n2c(CCC(=O)O)ccc2-c2cccs2)cc1 | - | - | 57.2 | - | 60.6 | -
Fc1ccccc1/C=C/c1ccc2ccccc2n1 | 90 | - | 59 | - | 89 | -
O=C(O)c1cccc(COc2ccc(CO)cc2Cl)c1 | 100.1 | 91.2 | - | - | 71.5 | .
CN(C)/C=C/C(=O)c1ccc2noc(-c3ccccc3)c2c1 | - | 60 | - | - | - | -
Cc1c(CCCl)c(Cl)n2c(nc3ccccc32)c1C#N | - | 66.4 | - | - | 108.9 | .
SMILES | LGR2 inh | EBV LMP1 NFkB | TROY signal inh | aDG glyco act | TWEAK-Fn14 inh | HSP90 inh
Cc1cc(C)n(CC(=O)Nc2cccc(C(F)(F)F)c2)n1 | - | - | - | - | - | -
COc1ccc2nc(NN=C(C)c3ccccn3)cc(C)c2c1 | . | 79 | - | - | - | .
Cc1c(/C(O)=C2\C(=O)C(=O)N(CCCN(C)C)C2c2cccs2)cnn1-c1ccccc1 (stereo not drawn) | - | - | 66 | - | 59 | .
O=C(Nc1ccc2c(c1)OCCO2)c1ccc2nccnc2c1 | - | - | - | - | 70 | -
O=C(NCCc1ccccc1)C1CCCN1C(=O)NCc1ccccc1 (stereo not drawn) | . | - | - | - | - | -
CCOc1ccccc1NC(=O)c1cccc(NC(=O)c2ccco2)c1 | . | - | - | - | 88 | -
O=C(Nc1ccc(-c2nc3ccccc3s2)cc1)c1cc(-n2cnnc2)ccc1Cl | - | - | 53 | - | 95 | -
Oc1ccc(CN2CCN(Cc3ccccc3)CC2)c2cccnc12 | . | - | - | - | - | -
CC(=NNc1ccc2ccccc2n1)c1ccccc1O | 95 | - | 74 | - | 100 | .
CNC[C@H]1Oc2ccc(NC(=O)NC(C)C)cc2CC(=O)N([C@@H](C)CO)C[C@H]1C | - | . | . | . | . | .
O=c1c(O)c(-c2ccc(O)c(O)c2)oc2cc(O)ccc12 | - | - | - | - | 55.5 | .
O=C(C[C@H]1C=C[C@H](NS(=O)(=O)c2ccccc2)[C@H](CO)O1)N1CCN(c2ccccc2)CC1 | - | . | . | . | . | .
O=C1C(c2ccnc3ccccc23)=C(O)c2ccccc21 | . | - | 59 | - | 94 | -
CN1CCN(C(=O)/C(=C/c2cccc([N+](=O)[O-])c2)NC(=O)c2ccccc2)CC1 | - | - | - | - | 55 | -
O=C(Nc1ccc(N2CCN(C(=O)c3ccccc3F)CC2)cc1)c1cncc(Br)c1 | - | - | 64 | - | 64 | -
Cc1ccc(C(=O)N/N=C\c2ccc([N+](=O)[O-])s2)cn1 | - | - | - | - | - | -
COc1ccc(C=CC(=O)c2ccc3cc(OC)c(OC)cc3c2)cc1OC | - | - | - | - | 67.0 | .
Cc1ccc2c(C)c(C(=O)Nc3cccnc3)oc2c1 | . | - | - | - | - | -
Cc1ccc(CS(=O)(=O)Cc2ccc(C(=O)NCc3cccs3)o2)cc1 | - | - | - | - | - | -
O=C(Nc1cccc2ncccc12)c1ccc2c(c1)OCCO2 | . | - | . | - | 83 | -
CC(=O)N(\C=C/C=C/C=C1\Sc2ccccc2C1=O)c1ccccc1 | - | - | - | - | - | -
CC(C)c1ccc(Nc2ncc3c(n2)CCN(C(=O)Nc2ccc(F)c(Cl)c2)C3)cc1 | - | . | 65.1 | - | 78.1 | .
N#CC(C#N)=NNc1ccc([N+](=O)[O-])cc1 | - | - | 56 | - | - | -
CC(=O)Nc1ccc(S(=O)(=O)Nc2cccc(-c3ccc4nncn4n3)c2)cc1 | - | - | - | - | - | -
CO[C@H]1CN(C)C(=O)c2ccc(NC(=O)NC(C)C)cc2OC[C@@H](C)N(C(=O)CN(C)C)C[C@@H]1C | - | . | . | . | . | .
COc1ccc(N2C(=O)C(Cl)=C(NCc3ccccc3)C2=O)cc1 | . | 65.1 | - | - | - | -
Cc1c(C=O)c2ccccn2c1C(=O)c1ccccc1Cl | - | 53.0 | - | - | - | -
O=C(N/N=C/c1c[nH]c2ccccc12)c1cc(-c2ccc(-c3ccccc3)cc2)n[nH]1 | . | - | - | - | 67 | -
CCc1ccc(NCc2nc3ccccc3c(=O)[nH]2)cc1 | . | - | 67.1 | - | - | -
